This is a sample that favours compounds with a hit; in the whole collection about 2.6% have one here.
Myc binder: binders of human c-Myc; AID 624141; 17,000 tested, 1.5% active; calls only; small molecule microarray, His-c-Myc binding, anti-His fluorescence; P01106;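 active = spot fluorescence over background with P-value below 7% in all four replicate spots, showing protein binding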
Target sequence (P01106 whole entry, looked up): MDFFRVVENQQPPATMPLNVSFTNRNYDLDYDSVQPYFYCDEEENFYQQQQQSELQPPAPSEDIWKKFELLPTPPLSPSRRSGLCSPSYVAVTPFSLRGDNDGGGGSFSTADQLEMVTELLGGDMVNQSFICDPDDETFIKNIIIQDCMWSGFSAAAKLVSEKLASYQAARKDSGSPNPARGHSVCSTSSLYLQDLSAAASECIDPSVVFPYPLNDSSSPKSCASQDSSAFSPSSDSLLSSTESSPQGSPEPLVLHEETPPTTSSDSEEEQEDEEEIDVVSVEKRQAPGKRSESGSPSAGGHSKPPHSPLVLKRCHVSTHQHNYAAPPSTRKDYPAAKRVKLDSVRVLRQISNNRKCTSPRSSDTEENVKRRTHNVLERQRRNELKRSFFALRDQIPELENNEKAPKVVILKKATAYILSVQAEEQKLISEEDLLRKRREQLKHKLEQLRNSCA
mut p53 react: restores mutant p53 pathway signaling in SW480 cells; SW480 PUMA-promoter luciferase, p53 mutant reactivation; activation, % at 9.98 µM; 28,000 tested, 1.5% active; AID 624151; in the data active = activation above about 52%
NFkB binder: binds human NF-kappa-B p105 on microarray; P19838; Small molecule microarray, anti-His fluorescence binding; calls only; 17,000 tested, 1.3% active;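 active = spot fluorescence over background significantly raised, with a chance value under 7% in all four replicate spots of the compound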;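 also: probe protein is his-tagged human p50 processed subunit at 1 µg/ml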
STAT3 SMM: STAT3 (human) binding; P40763; Small molecule microarray, His-STAT3 binding, anti-His fluorescence; calls only; 17,000 tested, 0.2% active;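 active = compounds whose four printed spots each show fluorescence over background unusually high for their array block, chance value under 7%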
p53 mut binder: binds human mutant p53 on microarray; small molecule microarray binding, anti-GST fluorescence; calls only; 17,000 tested, 0.4% active;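 active = compounds whose four printed spots each glow above background more than chance allows, each with a p-value under 7%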
Numbers stand for hits; i = inactive; nt = no result given; + = active, no number.

SMILES | Myc binder | mut p53 react | NFkB binder | STAT3 SMM | p53 mut binder
COC(=O)C(C)Sc1nc(N2CCOCC2)nc(N2CCOCC2)n1 (centres undefined) | i | i | i | i | i
Cc1ccc(NC(=O)CSc2nnc(-c3ccc(Br)cc3)o2)cc1Cl | nt | i | nt | nt | nt
Cc1ccnc(SCC(=O)Nc2cccc(Cl)c2)n1 | nt | i | nt | nt | nt
CCc1ccccc1NC(=O)CCC(=O)O | nt | i | nt | nt | nt
Cc1noc(C)c1S(=O)(=O)N(C)C[C@@H]1OCCCC[C@@H](C)Oc2ccc(N(C)C)cc2C(=O)N([C@@H](C)CO)C[C@@H]1C | i | i | i | i | i
C=CC1(C)C=C2CCC3C(C)(C)C(O[C@@H]4O[C@@H](CO)[C@H](O)[C@H]4O)CCC3(C)C2CC1O[C@@H]1O[C@H](C)[C@H](O)[C@H](O)[C@H]1O (some centres undefined) | i | i | + | i | i
O=C(c1ccc(F)cc1)n1nc(-c2ccc(Cl)cc2)nc1NCc1ccco1 | nt | 149.6 | nt | nt | nt
Cc1nnc(SCc2nc(N)nc(Nc3ccccc3)n2)s1 | i | i | i | i | i
CCc1ccc2oc(-c3cc(NC(=O)COc4ccc(OC)cc4)ccc3Cl)nc2c1 | nt | i | nt | nt | nt
O=C(c1cccs1)n1nc(-c2ccccc2)nc1NCc1ccco1 | nt | 85.5 | nt | nt | nt
CC(C)(C)c1ccc(C(=O)NCCNc2ccccc2[N+](=O)[O-])cc1 | nt | 113.6 | nt | nt | nt
O=C(Nc1ccccc1)N[C@H](Cc1ccccc1)Cn1cc(CN2C(=O)COC[C@H]2c2ccccc2)nn1 | i | nt | i | i | +
CC1CCc2c(sc(NC(=O)c3nc4ncccn4n3)c2C(N)=O)C1 (centres undefined) | nt | 59 | nt | nt | nt
Cc1nnc(SCc2nc(N)nc(Nc3ccc4ccccc4c3)n2)s1 | nt | 97 | nt | nt | nt
CCn1cc(C(C)NC(=S)Nc2cccc([N+](=O)[O-])c2)c(C)n1 (centres undefined) | + | i | i | i | i
C[C@@H]1CN([C@H](C)CO)C(=O)Cc2cc(NC(=O)Nc3ccc(C(F)(F)F)cc3)ccc2O[C@@H]1CN(C)Cc1ccncc1 | + | i | + | i | i
O=C(COc1ccccc1)Nc1ccc2oc(-c3ccccc3)nc2c1 | i | 69 | i | i | i
O=C(CSc1ncnc2scc(-c3ccc(Cl)cc3)c12)NCC1CCCO1 (centres undefined) | i | i | i | i | i
O=C(O)CCc1ccc(-c2ccccc2)n1-c1ccc([N+](=O)[O-])cc1 | nt | i | nt | nt | nt
CC(C)(C)c1ccc(OCC(=O)NCc2cccnc2)c(Br)c1 | nt | i | nt | nt | nt
C[C@@H]1CN([C@H](C)CO)C(=O)Cc2cc(NC(=O)Nc3cccc4ccccc34)ccc2O[C@@H]1CN(C)C(=O)Nc1cccc2ccccc12 | + | i | + | i | i
Cc1cc(=O)n2c3ccccc3n(CC(O)Cn3ccnc3)c2c1C#N (centres undefined) | nt | i | nt | nt | nt
CN(CC(=O)O)S(=O)(=O)c1cc(Cl)ccc1Cl | + | i | + | i | i
O=C(O)CCC(=O)Nc1ccc(Br)c(Cl)c1 | i | i | i | i | i
COc1ccc(S(=O)(=O)N(C)CC(=O)O)cc1C | nt | i | nt | nt | nt
SMILES | Myc binder | mut p53 react | NFkB binder | STAT3 SMM | p53 mut binder
C[C@@H]1CCCCO[C@H](CN(C)C(=O)Cc2ccccc2)[C@H](C)CN([C@@H](C)CO)C(=O)c2cc(NC(=O)Nc3ccc(F)cc3)ccc2O1 | i | i | i | + | i
C[C@H](CO)N1C[C@H](C)[C@H](CN(C)C(=O)Nc2ccc(C(F)(F)F)cc2)Oc2c(NC(=O)NC3CCCCC3)cccc2C1=O | i | i | i | i | i
COC1CC(OC2CCC3(C)C(CCC4(O)C3CC(OC(=O)c3ccccc3)C3(C)C(O)(C(C)=O)CCC43O)C2)OC(C)C1OC1CC(OC)C(OC2OC(C)C(OC3OC(CO)C(O)C(O)C3O)C(OC)C2O)C(C)O1 (centres undefined) | + | i | + | i | i
N#Cc1cc2c(nc1SCC(=O)Nc1ccccc1C(F)(F)F)CCC2 | nt | 111 | nt | nt | nt
C[C@@H]1CCCCO[C@H](CN(C)CC2CCCCC2)[C@H](C)CN([C@@H](C)CO)C(=O)c2cc(NC(=O)NC3CCCCC3)ccc2O1 | i | nt | + | i | i
COc1cc(C(C)CC(C)(O)CC(=O)O)oc(=O)c1C (centres undefined) | i | i | i | i | i
COc1ccc(C(C)C)cc1S(=O)(=O)n1cnc2cc(C)c(C)cc21 | nt | i | nt | nt | nt
NS(=O)(=O)c1ccc(NC(=O)CSc2nnc(-c3ccccc3F)n2-c2ccccc2)cc1 | nt | i | nt | nt | nt
